Screens: PubChem BioAssay, The Scripps Research Institute Molecular Screening Center
Only some compounds are listed: those with a hit (about 3.5% of all), similar ones and a draw of the others.
TEAD-YAP block – TEAD-YAP interaction inhibition, primary screen, TEAD-YAP interaction inhibitor project, luminescence, HEK-TIYL cells; TEAD-Gal4/YAP UAS-luciferase luminescence; inhibition, % at 9.12 µM; hit rate 1.4% among 640,000; AID 1259422, 2018; in the data active means inhibition above about 32%;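 further: 0% = median of test compound wells and 100% = reference inhibitor wells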
GPR151 ag – activators of human GPR151, primary screen, cell-based, PathHunter beta-arrestin, luminescence. hit rate 1% among 650,000. G-protein coupled receptor 151 (Homo sapiens), Q8TDV0. activation, % at 11.2 µM. PathHunter beta-arrestin GPR151 cells. AID 1508602, 2020; in the data active means activation above about 4.9%;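 further: 0% = median of compound wells and 100% = cells with positive control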
FBW7 act – FBW7 E3 ligase activators, primary screen, biochemical, AlphaScreen, human | F-box/WD repeat-containing protein 7 (Homo sapiens), Q969H0 | AlphaScreen FBW7–phospho-cyclin E peptide binding, activator screen | normalized activity (activation), % at 26.1 µM | hit rate 0.13% among 650,000; in the data active means normalized activity above about 1.9%;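 further: purified mutant Fbw7 with reduced substrate affinity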
MITF primary – MITF inhibitors, primary screen, biochemical, AlphaScreen, human; Microphthalmia-associated transcription factor (Homo sapiens), O75030; hit rate 0.91% among 650,000; inhibition, % at 2.6 µM; AlphaScreen MITF homodimerization, bead proximity signal; AID 1259374, 2018; in the data active means inhibition above about 50%;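 further: 0% = vehicle wells with protein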
Target sequence (O75030 whole entry, looked up): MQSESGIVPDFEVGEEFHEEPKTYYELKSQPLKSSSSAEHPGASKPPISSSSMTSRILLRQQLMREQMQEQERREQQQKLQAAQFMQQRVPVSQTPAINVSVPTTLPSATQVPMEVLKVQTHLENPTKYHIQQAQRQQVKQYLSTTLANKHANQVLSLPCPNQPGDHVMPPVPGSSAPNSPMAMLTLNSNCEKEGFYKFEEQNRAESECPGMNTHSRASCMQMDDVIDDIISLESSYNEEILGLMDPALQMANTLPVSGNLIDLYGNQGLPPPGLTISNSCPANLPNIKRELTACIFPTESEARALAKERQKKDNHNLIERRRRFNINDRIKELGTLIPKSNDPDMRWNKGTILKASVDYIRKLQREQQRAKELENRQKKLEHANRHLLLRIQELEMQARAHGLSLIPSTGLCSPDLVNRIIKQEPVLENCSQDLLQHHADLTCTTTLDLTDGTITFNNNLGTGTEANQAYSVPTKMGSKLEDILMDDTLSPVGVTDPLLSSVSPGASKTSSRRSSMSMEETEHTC
Active calls of the source: *.

SMILES	TEAD-YAP block	GPR151 ag	FBW7 act	MITF primary
OCCCNc1cc(-c2ccccn2)nc(-c2ccccc2)n1	22	3	0	17
O=C(Cn1nnc2ccccc2c1=O)NCc1cccs1	-15	1	0	-1
O=C(O)c1cccc(-c2cnn3c(NCc4cccs4)ccnc23)c1	94*	2	0	8
Cc1ccc(C(=O)N2CCN(c3ccc([N+](=O)[O-])cc3)CC2C)cc1 (stereo not given)	39*	1	0	5
CCC(=O)N1c2ccc(S(C)(=O)=O)cc2NC(=O)C1C(C)C (stereo not given)	-3	-1	0	-2
NC(=O)c1sc2nc3c(c(-c4ccco4)c2c1N)CCCCC3	40*	0	0	-11
Cc1nccc2[nH]c(=O)c(C(=O)NCc3ccc4c(c3)OCO4)cc12	-5	0	0	1
CC(=O)Oc1ccc(-c2cnc3ccccc3n2)cc1	40*	-8	0	6
Cc1cccc(Cn2cc(SCC(=O)NCc3ccco3)c3ccccc32)c1	36*	3	0	-4
CC(C)Oc1ccccc1/C=C1\SC(N2CCOCC2)=NC1=O	39*	1	0	-1
COc1cccc(CCc2nnc(CCC(=O)N3C[C@@H](C)O[C@@H](C)C3)o2)c1	-5	-1	0	22
COc1ccc(CN2CCN(C(=O)c3ccc(S(=O)(=O)c4ccc(F)cc4)c([N+](=O)[O-])c3)CC2)c(OC)c1OC	43*	-1	0	-11
Cc1ccc(-c2c[n+]3c(n2-c2ccc(C)cc2)CCCCC3)cc1	85*	4	0	14
COc1ccc(Cl)cc1Nc1nc(-c2cccc(C)c2)nc2ccccc12	-3	2	0	-3
CCN(CC)C(=O)Cn1cnc2sc(C(=O)Nc3cc(F)ccc3C)c(C)c2c1=O	-6	1	0	-21
C(=N\Nc1ccc2ccccc2n1)/c1ccc2c(c1)OCCO2	80*	-1	0	3
COc1cc(NC(=O)c2cccc(-c3ccc(C(=O)NC4CC4)cc3)n2)cc(OC)c1OC	34*	1	0	6
CCOc1cc(/C=N/NC(=O)Cn2c3ccccc3c(=O)c3ccccc32)ccc1O	59*	2	0	-12
O=C(COC(=O)c1ccccc1C(F)(F)F)c1ccc([N+](=O)[O-])cc1	38*	0	0	-10
COc1ccc(/C=N/NC(=O)c2cc(-c3ccc(OC)cc3)n[nH]2)cc1	33*	-1	0	4
CC1(C)CC2CC(C)(CN2C(=O)CSCC(=O)O)C1 (stereo not given)	-3	1	0	-6
CC(C)(C)C1CCc2c(sc(NC(=O)c3cccc(Cl)c3)c2C(=O)O)C1 (stereo not given)	53*	-2	0	9
Cc1cc(C)c2nc(SCC(=O)Nc3cc(C(N)=O)cc(C(N)=O)c3)cc(C)c2c1	-11	0	0	-12
COc1cccc(/C=N/NC(=O)c2ccc(NC(=O)c3ccc(F)cc3)cc2)c1O	97*	0	0	4
Cc1cc(Cl)c(OCCCN2CCNCC2)c(Br)c1	1	2	0	47
SMILES	TEAD-YAP block	GPR151 ag	FBW7 act	MITF primary
COc1ccc(-c2nnc(SCC(=O)Nc3ccc(N)cc3)n2-c2ccccc2)cc1	-2	0	6.5*	-92
O=C(CNC1CCCC1)Nc1ccccc1N1CCCCCC1	-3	2	0	18
Cc1ccccc1C(=O)Nc1sc2c(c1C(=O)O)CCC(C(C)(C)C)C2 (stereo not given)	13	0	0	-7
CCCCC(=O)NC(c1ccc(C)cc1)c1ccc2cccnc2c1O (stereo not given)	85*	0	0	14
O=C(Nc1cc(C(F)(F)F)ccc1Cl)C1C2CC3OC(=O)C1C3C2 (stereo not given)	-1	-2	0	4
COc1cccc(C(=O)/C=C\Nc2ccc3c(c2)OCO3)c1	85*	-1	0	1
CC(=O)C1=C(O)C(=O)N(c2nc3ccccc3s2)C1c1ccc(Cl)cc1Cl (stereo not given)	66*	1	0	20
CC(C)CCN(C(=O)CCl)c1c(N)n(Cc2ccccc2)c(=O)[nH]c1=O	68*	-2	0	13
O=C(OCC(=O)N1CCN(Cc2ccccc2)CC1)c1cc(O)c(O)c(O)c1	-11	-1	0	84*
O=C(COC(=O)C1COc2ccccc2O1)c1ccc(Cl)s1 (stereo not given)	-1	0	0	-5
CC1CN(Cc2ccccc2[N+](=O)[O-])CC(C)O1 (stereo not given)	-1	-1	0	40
CC(C)[C@@H](CO)Nc1ccc2ncc(-c3cccc(N)c3)n2n1	17	0	-1	-11
N/C(=N\c1nc2ccccc2o1)NC(=O)c1ccccc1N	-24	0	1	9
